Shown are actives, neighbours in structure and some others; about 17% of the full set was active somewhere.
DT40 TDP1 no CPT – qHTS for Inhibitors of human tyrosyl-DNA phosphodiesterase 1 (TDP1): qHTS in cells in absence of CPT. DT40 Tdp1-/- hTDP1 cells, no CPT, ATP luminescence, 48 h. Potency, µM (doses to about 46.2 µM), most hits filed as inhibitors. 420,000 compounds, 15% hits. AID 686978, 2013; further: nearly all actives have a fitted effect of over 55% in size
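Cells were dispensed at 400 per well, compounds added by pin tool, plates incubated ≥48 hr at 37 °C, then CellTiter-Glo added for 30 min at room temperature before luminescence reading. Line: DT40 Tdp1-/- complemented with hTDP1; camptothecin omitted.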
HepG2 viability – counter-screen for TGF-b inhibitors: cytotoxicity in HepG2 cells | HepG2 CAGA-GFP viability, ATP luminescence, 18 h | Potency, µM (doses to about 46.1 µM), most hits filed as cytotoxic | 410,000 compounds, 0.76% hits | AID 588856
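HepG2 CAGA-GFP cells (1000/well, DMEM with 1% FBS) received compound, then TGF-beta at 500 pg/mL final, and were incubated 18 hours at 37 degrees C. Viability was read by CellTiter-Glo luminescence. Media-only wells were set as complete cell-killing and DMSO as no toxicity.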
HT1080 IDH1KD tx – HT-1080 IDH1 knockdown cell toxicity (counter line) | HT-1080 IDH1 knockdown viability, ATP luminescence, 48 h | Potency, µM (titrated, usually from 46.1 µM), hits mostly cytotoxic | 360,000 compounds, 2% hits
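Luminescent ATP read-out (CellTiter-Glo, 10 min at room temperature) after 48 h compound exposure at 37 °C gave viability of IDH1-knockdown HT-1080 cells. Activity was normalised to DMSO and cell-free wells, then fitted as concentration-response curves.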
TGFb inhibitor – TGF-b pathway inhibition; HepG2 CAGA-GFP TGF-b/SMAD3 reporter, GFP fluorescence, 18 h; TGF-beta stimulated, 500 pg/mL final; Potency, µM (series often up to 46.1 µM), actives largely listed as inhibitors; 410,000 compounds, 1.2% hits; further: nearly all actives have a fitted effect of over 65% in size
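Smad-responsive CAGA-GFP expression was quantified in HEPG2 cells exposed to compounds and 500 pg/mL final TGF-beta for 18 h at 37 degrees C; unstimulated wells defined full inhibition.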
DT40 TDP1 CPT – DT40-hTDP1 cell growth loss with CPT; 420,000 compounds, 12% hits; chicken DT40 Tdp1-/-;hTDP1 cells + 20 nM CPT, ATP luminescence, 48 h; Potency, µM (doses to about 46.2 µM), usual class: inhibitors; further: nearly all actives have a fitted effect of over 55% in size
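Chicken DT40 Tdp1-/- cells stably complemented with human TDP1 were seeded at 400 cells/well in medium containing 20 nM camptothecin, exposed to pin-transferred compounds, and grown at 37 °C for at least 48 hr. Viability was read as ATP luminescence.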
HT1080-NT tox – kills 2HG-producing HT-1080-NT fibrosarcoma cells; HT-1080-NT fibrosarcoma viability, CellTiter-Glo ATP luminescence, 48 h; Potency, µM (doses to about 46.1 µM), hits mostly cytotoxic; 360,000 compounds, 1.6% hits;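 further: NT is the 2HG producing partner of a matched IDH1 knockdown line; nearly all actives have a fitted effect of over 55% in size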
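Fibrosarcoma NT cells, 750 per well in 5% FBS RPMI, were exposed to compound for 48 hours. Viability: CellTiter-Glo luminescence.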
Numbers stand for hits; [ ] = dose if it differs, or a comment. The call rests on the fitted dose curve; in most records, active means well fitted curve in the direction sought with a large enough effect; inconclusive means small, poorly fitted or top-dose-only effect, or another doubt; inactive means no such curve, though single readings can be large; an effect the other way counts as inactive or inconclusive.

What do the screens show for `COc1ccc2[nH]c3c(c2c1)CCN1C(=O)N([C@@H](C)C(=O)NCCc2ccc(OC)c(OC)c2)C(=O)[C@]31C`?
DT40 TDP1 no CPT: 15µM; HepG2 viability: inactive; HT1080 IDH1KD tx: inactive; TGFb inhibitor: inactive; DT40 TDP1 CPT: 23µM; HT1080-NT tox: inactive

How did Nc1ccc(/C=C/c2cccc3cccnc23)cc1 do in these assays?
DT40 TDP1 no CPT: inconclusive; HepG2 viability: inactive; TGFb inhibitor: inactive; DT40 TDP1 CPT: inconclusive

What do the screens show for `COc1ccc(N(CC(=O)NCCSc2ccccn2)S(=O)(=O)c2ccccc2)c(OC)c1`?
DT40 TDP1 no CPT: 20.6µM; HepG2 viability: inactive; HT1080 IDH1KD tx: inactive; TGFb inhibitor: inactive; DT40 TDP1 CPT: inconclusive; HT1080-NT tox: inactive

How did O=C(Nc1ccncc1)Nc1ccccc1Cl do in these assays?
DT40 TDP1 no CPT: inconclusive; HepG2 viability: inactive; HT1080 IDH1KD tx: inactive; TGFb inhibitor: inactive; DT40 TDP1 CPT: inconclusive; HT1080-NT tox: inactive

What do the screens show for `Nc1cc(=O)[nH]c(SCC(=O)Nc2cccc(S(=O)(=O)N3CCCCC3)c2)n1`?
DT40 TDP1 no CPT: inactive; HepG2 viability: inactive; HT1080 IDH1KD tx: inactive; TGFb inhibitor: inactive; DT40 TDP1 CPT: inactive; HT1080-NT tox: inactive

Results for Cc1cc(Br)ccc1NC(=O)C(C)c1ccc([N+](=O)[O-])cc1 (stereo unspecified) ?
DT40 TDP1 no CPT: 26µM; HepG2 viability: inactive; HT1080 IDH1KD tx: inactive; TGFb inhibitor: inactive; DT40 TDP1 CPT: inconclusive; HT1080-NT tox: inactive

What do the screens show for `Nc1nc(Cl)nc2c1ncn2[C@H]1C[C@H](O)[C@@H](CO)O1`?
DT40 TDP1 no CPT: 0.206µM; HepG2 viability: inactive; HT1080 IDH1KD tx: inconclusive; TGFb inhibitor: inconclusive; DT40 TDP1 CPT: 0.184µM; HT1080-NT tox: inconclusive

Results for O=C(CNC(=O)c1ccc(Br)o1)NCc1ccc(Cl)cc1 ?
DT40 TDP1 no CPT: inactive; HepG2 viability: inactive; HT1080 IDH1KD tx: inactive; TGFb inhibitor: inactive; DT40 TDP1 CPT: inconclusive; HT1080-NT tox: inactive

Results for c1ccc2c(N3CCCCCC3)nc(CN3CCCCC3c3nccs3)nc2c1 (stereo unspecified) ?
DT40 TDP1 no CPT: inconclusive; DT40 TDP1 CPT: inactive[9.04 µM]

What do the screens show for `O=C(Nc1cccc(-c2nn[nH]n2)c1)c1csc2c1CCCC2`?
DT40 TDP1 no CPT: inactive; HepG2 viability: inactive; HT1080 IDH1KD tx: inactive; TGFb inhibitor: inconclusive; DT40 TDP1 CPT: inactive; HT1080-NT tox: inactive

What do the screens show for `Cc1ccc(C)c(C(=O)COC(=O)c2ccccc2N2C(=O)C3C4CCC(C4)C3C2=O)c1` (stereo unspecified)?
DT40 TDP1 no CPT: 21µM; HepG2 viability: inactive; HT1080 IDH1KD tx: inactive; TGFb inhibitor: inactive; DT40 TDP1 CPT: 21µM; HT1080-NT tox: inactive

How did O=C(CCCN1C(=O)/C(=C/c2ccccc2)SC1=S)Nc1cccc(O)c1 do in these assays?
DT40 TDP1 no CPT: 23.1µM; HepG2 viability: inactive; HT1080 IDH1KD tx: inactive; TGFb inhibitor: 14.1µM; DT40 TDP1 CPT: 18.4µM; HT1080-NT tox: inactive

What do the screens show for `COc1ccc(CCn2c(=S)[nH]c(=O)c3c(C)cc(C)nc32)cc1OC`?
DT40 TDP1 no CPT: inactive; HT1080 IDH1KD tx: inactive; DT40 TDP1 CPT: inactive; HT1080-NT tox: inactive

Results for CCOC(=O)Nc1ccc2c(c1)N(C(=O)CCN1CCOCC1)c1ccccc1S2=O (stereo unspecified) ?
DT40 TDP1 no CPT: 5.8µM; HepG2 viability: inactive; HT1080 IDH1KD tx: inactive; TGFb inhibitor: inactive; DT40 TDP1 CPT: 3.7µM; HT1080-NT tox: inconclusive

Results for CCOc1ccccc1NC(=O)c1c(NC(=O)c2cccc(C)c2)sc2c1CCC2 ?
DT40 TDP1 no CPT: inactive; HepG2 viability: inactive; TGFb inhibitor: inactive; DT40 TDP1 CPT: inconclusive

Screening data deposited in PubChem by National Center for Advancing Translational Sciences (NCATS).
